# Results taken from PMC8384837, “Expanding the binding specificity for RNA recognition by a PUF domain”.
# Numbering of substitutions follows the chain as printed.
# Experiments:
# Assay in all cases: yeast three-hybrid, YBZ-1, SC-Leu-His + 0.5 mM 3-AT, 4 days
# Conditions in all cases: tags: N-Gal4 AD-HA kept; label: inside an RPR1-promoter hybrid RNA with tandem MS2 sites; ssRNA
# [1] = target: PUM1 PUF domain R1-GWE (Homo sapiens, UniProt Q14671 828-1176, S863G;R864W;Q867E)
# Method in brief: (§1)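 A centromeric plasmid in strain YBZ-1 co-expressed Pumilio-1 PUF domain libraries, randomized at the three base-contacting residues of each repeat, with matching RNA elements; the strain carries a LexA–MS2 coat fusion and a HIS3 reporter. After four days on SC-Leu (input) or SC-Leu-His + 0.5 mM 3-AT (selection), the repeat regions were PCR-amplified and Illumina-sequenced. The interaction score is the log change in variant frequency from input to selection, using log2 and a pseudocount of 1 where absent.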
# [2] = target: PUM1 PUF domain R4-NPA (Homo sapiens, UniProt Q14671 828-1176, H972P;Q975A)
# Sequence of PUM1 PUF domain R4-NPA (Q14671 828-1176 H972P/Q975A): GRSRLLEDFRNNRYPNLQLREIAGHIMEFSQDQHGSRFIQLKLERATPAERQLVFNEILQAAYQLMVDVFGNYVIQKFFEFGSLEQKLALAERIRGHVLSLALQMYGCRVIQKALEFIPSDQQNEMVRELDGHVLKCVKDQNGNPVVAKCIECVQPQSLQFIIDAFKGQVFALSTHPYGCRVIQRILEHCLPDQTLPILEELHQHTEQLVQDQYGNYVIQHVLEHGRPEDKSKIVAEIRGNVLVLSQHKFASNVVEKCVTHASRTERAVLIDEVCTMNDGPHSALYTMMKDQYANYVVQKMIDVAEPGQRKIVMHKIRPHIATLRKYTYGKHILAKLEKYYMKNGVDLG
# Method in brief: as §1
# [3] = target: PUM1 PUF domain R4-DWG (Homo sapiens, UniProt Q14671 828-1176, N971D;H972W;Q975G)
# Method in brief: as §1
# [4] = target: PUM1 PUF domain R5-GKN (Homo sapiens, UniProt Q14671 828-1176, C1007G;R1008K;Q1011N)
# Method in brief: as §1
# [5] = target: PUM1 PUF domain R5-LNA (Homo sapiens, UniProt Q14671 828-1176, C1007L;R1008N;Q1011A)
# Method in brief: as §1
# [6] = target: PUM1 PUF domain R4-WHG (Homo sapiens, UniProt Q14671 828-1176, N971W;Q975G)
# Method in brief: as §1
# [7] = target: T1, PUM1 PUF domain R6-WWG (Homo sapiens, UniProt Q14671 828-1176, N1043W;Y1044W;Q1047G)
# T1 sequence: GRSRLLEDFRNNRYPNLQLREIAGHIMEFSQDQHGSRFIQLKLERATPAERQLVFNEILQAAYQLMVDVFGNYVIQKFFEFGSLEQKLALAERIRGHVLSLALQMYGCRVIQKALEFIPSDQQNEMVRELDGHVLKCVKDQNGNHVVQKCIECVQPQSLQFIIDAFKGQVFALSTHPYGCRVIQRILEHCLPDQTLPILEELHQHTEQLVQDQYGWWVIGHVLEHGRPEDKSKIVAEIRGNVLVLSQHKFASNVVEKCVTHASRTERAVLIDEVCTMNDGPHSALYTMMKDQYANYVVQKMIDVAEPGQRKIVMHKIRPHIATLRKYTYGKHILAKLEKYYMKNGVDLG
# Method in brief: as §1
# [8] = target: T2, PUM1 PUF domain R6-YWL (Homo sapiens, UniProt Q14671 828-1176, N1043Y;Y1044W;Q1047L)
# T2 sequence: T1 sequence with W216Y, G220L
# Method in brief: as §1
# [9] = target: PUM1 PUF domain R3-FSK (Homo sapiens, UniProt Q14671 828-1176, C935F;R936S;Q939K)
# Method in brief: as §1
# [10] = target: PUM1 PUF domain R3-EHG (Homo sapiens, UniProt Q14671 828-1176, C935E;R936H;Q939G)
# Method in brief: as §1
# [11] = target: PUM1 PUF domain R3-YYS (Homo sapiens, UniProt Q14671 828-1176, C935Y;R936Y;Q939S)
# Method in brief: as §1
# [12] = target: PUM1 PUF domain R1-SKR (Homo sapiens, UniProt Q14671 828-1176, R864K;Q867R)
# Method in brief: as §1
# [13] = target: PUM1 PUF domain R1-RYQ (Homo sapiens, UniProt Q14671 828-1176, S863R;R864Y)
# Method in brief: as §1
# [14] = target: PUM1 PUF domain R3-TRH (Homo sapiens, UniProt Q14671 828-1176, C935T;Q939H)
# Method in brief: as §1
# [15] = target: PUM1 PUF domain R3-VFF (Homo sapiens, UniProt Q14671 828-1176, C935V;R936F;Q939F)
# Method in brief: as §1
# [16] = target: PUM1 PUF domain R3-RTV (Homo sapiens, UniProt Q14671 828-1176, C935R;R936T;Q939V)
# Method in brief: as §1
# [17] = target: PUM1 PUF domain R2-LWQ (Homo sapiens, UniProt Q14671 828-1176, N899L;Y900W)
# Method in brief: as §1
# [18] = target: PUM1 PUF domain R1-KLR (Homo sapiens, UniProt Q14671 828-1176, S863K;R864L;Q867R)
# Method in brief: as §1
# [19] = target: PUM1 PUF domain R1-KRY (Homo sapiens, UniProt Q14671 828-1176, S863K;Q867Y)
# Method in brief: as §1
# [20] = target: PUM1 PUF domain R8-HWI (Homo sapiens, UniProt Q14671 828-1176, N1122H;Y1123W;Q1126I)
# Method in brief: as §1
sequence,measurement,setting,value
GGCUAGAACUAGUGGAUCCCCCGGCGCCCGGCGGCUCGAGCCCGGGUAAGUGUAAAUGGUCUGCAUGCCGCCGGGCGCCAUGCCUGCAGGUCGACUCUAGAAAACAUG,binding signal,[1],2.61 log2 enrichment (interaction score)
GGCUAGAACUAGUGGAUCCCCCGGCGCCCGGCGGCUCGAGCCCGGGUAAGUGUACAUAGUCUGCAUGCCGCCGGGCGCCAUGCCUGCAGGUCGACUCUAGAAAACAUG,binding signal,[2],0.72 log2 enrichment (interaction score)
same,binding signal,[3],2.61 log2 enrichment (interaction score)
GGCUAGAACUAGUGGAUCCCCCGGCGCCCGGCGGCUCGAGCCCGGGUAAGUGUCAAUAGUCUGCAUGCCGCCGGGCGCCAUGCCUGCAGGUCGACUCUAGAAAACAUG,binding signal,[4],1.57 log2 enrichment (interaction score)
GGCUAGAACUAGUGGAUCCCCCGGCGCCCGGCGGCUCGAGCCCGGGUAAGUGUUAAUAGUCUGCAUGCCGCCGGGCGCCAUGCCUGCAGGUCGACUCUAGAAAACAUG,binding signal,[4],3.34 log2 enrichment (interaction score)
same,binding signal,[5],4.02 log2 enrichment (interaction score)
GGCUAGAACUAGUGGAUCCCCCGGCGCCCGGCGGCUCGAGCCCGGGUAAGUGUAUAUAGUCUGCAUGCCGCCGGGCGCCAUGCCUGCAGGUCGACUCUAGAAAACAUG,binding signal,[2],4 log2 enrichment (interaction score)
same,binding signal,[6],3.79 log2 enrichment (interaction score)
same,binding signal,[3],4.56 log2 enrichment (interaction score)
GGCUAGAACUAGUGGAUCCCCCGGCGCCCGGCGGCUCGAGCCCGGGUAAGUGAAAAUAGUCUGCAUGCCGCCGGGCGCCAUGCCUGCAGGUCGACUCUAGAAAACAUG,binding signal,[7],2.56 log2 enrichment (interaction score)
same,binding signal,[8],7.77 log2 enrichment (interaction score)
GGCUAGAACUAGUGGAUCCCCCGGCGCCCGGCGGCUCGAGCCCGGGUAAGUGUAAGUAGUCUGCAUGCCGCCGGGCGCCAUGCCUGCAGGUCGACUCUAGAAAACAUG,binding signal,[9],4.08 log2 enrichment (interaction score)
same,binding signal,[10],4.29 log2 enrichment (interaction score)
same,binding signal,[11],6.91 log2 enrichment (interaction score)
GGCUAGAACUAGUGGAUCCCCCGGCGCCCGGCGGCUCGAGCCCGGGUAAGUGUAAAUCGUCUGCAUGCCGCCGGGCGCCAUGCCUGCAGGUCGACUCUAGAAAACAUG,binding signal,[12],3.09 log2 enrichment (interaction score)
same,binding signal,[13],5.27 log2 enrichment (interaction score)
GGCUAGAACUAGUGGAUCCCCCGGCGCCCGGCGGCUCGAGCCCGGGUAAGUGUAAUUAGUCUGCAUGCCGCCGGGCGCCAUGCCUGCAGGUCGACUCUAGAAAACAUG,binding signal,[14],1.56 log2 enrichment (interaction score)
same,binding signal,[15],4.71 log2 enrichment (interaction score)
same,binding signal,[10],5.05 log2 enrichment (interaction score)
same,binding signal,[16],2.72 log2 enrichment (interaction score)
GGCUAGAACUAGUGGAUCCCCCGGCGCCCGGCGGCUCGAGCCCGGGUAAGUGUAAAAAGUCUGCAUGCCGCCGGGCGCCAUGCCUGCAGGUCGACUCUAGAAAACAUG,binding signal,[17],8.53 log2 enrichment (interaction score)
GGCUAGAACUAGUGGAUCCCCCGGCGCCCGGCGGCUCGAGCCCGGGUAAGUGUAAAUUGUCUGCAUGCCGCCGGGCGCCAUGCCUGCAGGUCGACUCUAGAAAACAUG,binding signal,[18],4.29 log2 enrichment (interaction score)
same,binding signal,[19],3.65 log2 enrichment (interaction score)
same,binding signal,[13],4.14 log2 enrichment (interaction score)
GGCUAGAACUAGUGGAUCCCCCGGCGCCCGGCGGCUCGAGCCCGGGUAAGUGUAAAUAGUCUGCAUGCCGCCGGGCGCCAUGCCUGCAGGUCGACUCUAGAAAACAUG,binding signal,[7],4.79 log2 enrichment (interaction score)
same,binding signal,[14],4.48 log2 enrichment (interaction score)
same,binding signal,[2],1.59 log2 enrichment (interaction score)
same,binding signal,[20],3.85 log2 enrichment (interaction score)
same,binding signal,[17],1.66 log2 enrichment (interaction score)
same,binding signal,[10],2.53 log2 enrichment (interaction score)
same,binding signal,[13],2.21 log2 enrichment (interaction score)
same,binding signal,[3],5.39 log2 enrichment (interaction score)
